PubChem BioAssay
For some assays here: Entries with a potency or affinity are not part of this list. Activity calls are given as the source filed them. Unless noted, no rule for the calls is given here.

Experiments:
[1] = antimalarial activity against Dd2 strain (AID 2302;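 active = growth inhibition above 50% at the single 2 µM test dose, taken to imply half-maximal potency below 2 µM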;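 also: 0% = DMSO untreated growth and 100% = chloroquine plus artemisinin killed control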); details: P. falciparum Dd2 in RBCs, LDH growth readout, 72 h; at 2 µM; hits give high values
[2] = HepG2 cytotoxicity, primary screen, cytotoxicity control for P. falciparum antimalarial project, cell-based, ATP luminescence (AID 2303;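 active = inhibition above 50%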;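 also: 0% = DMSO wells and 100% = digitonin-killed cells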); details: HepG2 viability, 24-48 h, at 10 µM, hits give high values
[3] = biological target: L-lactate dehydrogenase (Plasmodium falciparum (isolate CDC / Honduras)) (UniProt Q27743); assay: PfLDH activity inhibition – cell lysate, 3D7 strain, counter-screen for P. falciparum growth inhibition project (AID 2304);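 also: 0% = vehicle and 100% = reference inhibitor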; details: P. falciparum 3D7 crude extract, LDH APAD/NBT absorbance; at 2 µM; hits give high values
Sequence of L-lactate dehydrogenase (Plasmodium falciparum (isolate CDC / Honduras)) (Q27743 whole entry, looked up): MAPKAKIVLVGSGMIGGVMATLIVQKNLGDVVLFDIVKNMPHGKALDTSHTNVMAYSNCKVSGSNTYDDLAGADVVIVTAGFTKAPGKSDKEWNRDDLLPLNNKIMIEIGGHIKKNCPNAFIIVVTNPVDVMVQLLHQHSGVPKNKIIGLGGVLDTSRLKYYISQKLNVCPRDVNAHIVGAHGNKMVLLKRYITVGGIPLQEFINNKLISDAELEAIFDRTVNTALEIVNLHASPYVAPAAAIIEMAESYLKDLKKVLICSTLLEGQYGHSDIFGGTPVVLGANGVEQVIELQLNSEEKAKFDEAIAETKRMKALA

[4] = inhibition of 3D7 malaria parasite growth – strain 3D7 (AID 2306);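 also: 0% = DMSO wells and 100% = chloroquine plus artemisinin control wells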; details: P. falciparum 3D7 erythrocytic growth, LDH absorbance, 72 h; at 2 µM; hits give high values
[5] = biological target: Calcium-dependent protein kinase 1 (Plasmodium falciparum (isolate 3D7)) (UniProt P62344); assay: PfCDPK1 kinase inhibitors, biochemical, TCAMS library (AID 1159585; cut-off not given, nearly all actives have IC50 up to about 0.98 µM;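 also: inhibitors leave more ATP so luminescence rises with inhibition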); details: recombinant PfCDPK1, Kinase-Glo ATP depletion luminescence
Sequence of Calcium-dependent protein kinase 1 (Plasmodium falciparum (isolate 3D7)) (P62344 whole entry, looked up): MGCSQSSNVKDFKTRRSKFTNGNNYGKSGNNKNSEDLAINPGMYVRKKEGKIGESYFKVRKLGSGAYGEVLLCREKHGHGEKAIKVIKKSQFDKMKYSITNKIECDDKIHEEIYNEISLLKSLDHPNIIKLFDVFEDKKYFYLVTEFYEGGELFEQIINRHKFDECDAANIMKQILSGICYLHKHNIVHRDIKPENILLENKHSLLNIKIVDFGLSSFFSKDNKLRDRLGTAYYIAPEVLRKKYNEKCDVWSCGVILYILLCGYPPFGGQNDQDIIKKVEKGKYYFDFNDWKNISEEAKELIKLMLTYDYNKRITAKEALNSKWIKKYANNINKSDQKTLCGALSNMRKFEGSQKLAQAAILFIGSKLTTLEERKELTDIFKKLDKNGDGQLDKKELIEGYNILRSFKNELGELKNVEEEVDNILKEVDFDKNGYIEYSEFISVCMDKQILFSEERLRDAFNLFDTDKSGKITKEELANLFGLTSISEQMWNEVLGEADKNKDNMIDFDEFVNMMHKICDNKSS

[6] = biological target: Plasmodium falciparum protein kinase 6 (PK6, PF3D7_1337100) (UniProt Q8IDW1); assay: PfPK6 kinase inhibitors, biochemical, TCAMS library (AID 1159586); details: recombinant PfPK6, Kinase-Glo ATP depletion luminescence
Sequence of Plasmodium falciparum protein kinase 6 (PK6, PF3D7_1337100) (Q8IDW1 1-305): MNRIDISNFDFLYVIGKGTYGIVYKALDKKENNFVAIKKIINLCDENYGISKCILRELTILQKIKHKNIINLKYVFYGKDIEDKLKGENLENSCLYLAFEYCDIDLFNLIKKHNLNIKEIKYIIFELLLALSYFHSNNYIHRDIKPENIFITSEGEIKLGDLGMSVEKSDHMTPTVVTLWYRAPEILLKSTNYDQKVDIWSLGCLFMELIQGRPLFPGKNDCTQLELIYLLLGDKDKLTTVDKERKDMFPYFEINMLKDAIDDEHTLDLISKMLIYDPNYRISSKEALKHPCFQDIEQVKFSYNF

[7] = biological target: Protein kinase 7 (PK7), Plasmodium falciparum 3D7 (PF3D7_0213400) (UniProt Q7YTF7); assay: inhibition of Plasmodium PK7 catalytic activity – biochemical, TCAMS antimalarial set, Kinase-Glo luminescence (AID 1159587); details: recombinant PfPK7, Kinase-Glo ATP depletion luminescence
Sequence of Protein kinase 7 (PK7), Plasmodium falciparum 3D7 (PF3D7_0213400) (Q7YTF7 1-343): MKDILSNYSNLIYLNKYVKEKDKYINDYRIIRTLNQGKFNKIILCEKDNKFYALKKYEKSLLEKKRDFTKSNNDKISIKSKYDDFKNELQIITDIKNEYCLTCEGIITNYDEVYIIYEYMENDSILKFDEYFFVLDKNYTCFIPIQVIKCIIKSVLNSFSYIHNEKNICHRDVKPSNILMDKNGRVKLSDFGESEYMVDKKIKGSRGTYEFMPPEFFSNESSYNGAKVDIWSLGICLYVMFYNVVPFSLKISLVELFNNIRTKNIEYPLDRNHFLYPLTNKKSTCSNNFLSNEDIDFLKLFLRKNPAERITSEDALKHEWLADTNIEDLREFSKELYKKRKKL

[8] = biological target: Calcium-dependent protein kinase 4 (Plasmodium falciparum (isolate 3D7)) (UniProt Q8IBS5); assay: PfCDPK4 kinase inhibitors, biochemical, TCAMS library (AID 1159588; cut-off not given, nearly all actives have IC50 up to about 0.91 µM); details: recombinant PfCDPK4, Kinase-Glo ATP depletion luminescence
Sequence of Calcium-dependent protein kinase 4 (Plasmodium falciparum (isolate 3D7)) (Q8IBS5 whole entry, looked up): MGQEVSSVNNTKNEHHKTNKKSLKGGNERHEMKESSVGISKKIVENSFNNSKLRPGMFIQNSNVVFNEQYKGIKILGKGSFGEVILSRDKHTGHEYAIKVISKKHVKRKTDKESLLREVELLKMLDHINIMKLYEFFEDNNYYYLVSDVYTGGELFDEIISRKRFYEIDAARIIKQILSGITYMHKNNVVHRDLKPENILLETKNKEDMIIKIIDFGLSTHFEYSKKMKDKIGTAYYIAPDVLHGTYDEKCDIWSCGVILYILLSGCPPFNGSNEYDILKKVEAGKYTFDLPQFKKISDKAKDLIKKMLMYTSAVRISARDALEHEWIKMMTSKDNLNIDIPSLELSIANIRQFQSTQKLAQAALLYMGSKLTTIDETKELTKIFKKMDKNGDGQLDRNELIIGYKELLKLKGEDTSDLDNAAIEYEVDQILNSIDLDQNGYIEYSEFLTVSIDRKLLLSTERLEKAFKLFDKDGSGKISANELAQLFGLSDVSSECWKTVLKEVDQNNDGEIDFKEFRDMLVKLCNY

O=C(CSc1nc(-c2ccccc2Cl)ns1)Nc1ccc2c(c1)OCO2
inactive: inhibition [2] -8% | inhibition [3] -5% | outcome [5] | outcome [6] | outcome [7] | outcome [8]
active: growth inhibition [1] 77% | growth inhibition [4] 93%

O=C(c1cc(C(=O)Nc2ccc(F)cc2)c(=O)n(-c2ccc(F)cc2)c1)c1cc(Cl)ccc1O
active: growth inhibition [1] 98% | growth inhibition [4] 101%
inactive: inhibition [2] 13% | inhibition [3] -4% | outcome [5] | outcome [6] | outcome [7] | outcome [8]

c1ccc(-n2ncc(CNCc3ccc(-c4ccc(-c5nc6ccccc6[nH]5)s4)cc3)n2)cc1
active: growth inhibition [4] 93%
inactive: growth inhibition [1] 46% | inhibition [2] 27% | inhibition [3] 4% | outcome [5] | outcome [6] | outcome [7] | outcome [8]

Cc1nn(-c2ccc(Cl)cc2)c2[nH]c(CN3CCN(c4cccc(Cl)c4)CC3)cc(=O)c12
active: growth inhibition [1] 98% | growth inhibition [4] 98%
inactive: inhibition [2] 0% | inhibition [3] -3% | outcome [5] | outcome [6] | outcome [7] | outcome [8]

CCC(C)Oc1ccc2nc(N)nc(N)c2c1Cl (stereo not given)
inactive: growth inhibition [1] -1% | inhibition [3] -2% | outcome [5] | outcome [6] | outcome [7] | outcome [8]
active: inhibition [2] 57% | growth inhibition [4] 96%

COc1ccc(C(=O)N[C@@H](CC(C)C)C(=O)NC2CC[C@@H](C)N(C(=O)Nc3ccc(Cl)cc3)CC2=O)cc1OCCN1CCOCC1 (stereo not given in full)
active: growth inhibition [1] 91% | growth inhibition [4] 96%
inactive: inhibition [2] 5% | inhibition [3] 5% | outcome [5] | outcome [6] | outcome [7] | outcome [8]

COc1ccc2nc(C)cc(NCc3ccc4ccccc4c3)c2c1
active: growth inhibition [1] 75% | growth inhibition [4] 101%
inactive: inhibition [2] 21% | inhibition [3] -1% | outcome [5] | outcome [6] | outcome [7] | outcome [8]

CCOc1cc(C(=O)N[C@@H](Cc2ccccc2)[C@H](O)CNCc2cc(OC)cc(OC)c2)cc(N2CCCS2(=O)=O)c1
inactive: inhibition [2] -5% | inhibition [3] 0% | outcome [5] | outcome [6] | outcome [7] | outcome [8]
active: growth inhibition [1] 66% | growth inhibition [4] 94%

COc1ccc(-c2ccc(NC(=O)c3ccc(F)cc3)cc2)cc1CNC(C)C
active: growth inhibition [4] 97%
inactive: growth inhibition [1] 28% | inhibition [2] 24% | inhibition [3] 2% | outcome [5] | outcome [6] | outcome [7] | outcome [8]

CC(C)Cn1c(Sc2ccc(C#N)c([N+](=O)[O-])c2)nnc1-c1cccs1
inactive: growth inhibition [1] 32% | inhibition [2] 9% | inhibition [3] 5% | outcome [5] | outcome [6] | outcome [7] | outcome [8]
active: growth inhibition [4] 90%

CN(C)CCNc1nccc(N2CCc3ncnc(Nc4ccc(OCc5cccc(F)c5)c(Cl)c4)c3C2)n1
inactive: inhibition [3] 6% | outcome [5] | outcome [6] | outcome [7] | outcome [8]
active: growth inhibition [1] 97% | inhibition [2] 65% | growth inhibition [4] 100%

CC1(C)N=C(N)N=C(N)N1OCCCOc1ccc([N+](=O)[O-])cc1
inactive: inhibition [3] 0% | outcome [5] | outcome [6] | outcome [7] | outcome [8]
active: growth inhibition [1] 80% | inhibition [2] 68% | growth inhibition [4] 94%

COc1ccc(-c2cc(Nc3nc(-c4cccc(Cl)c4)nc4ccccc34)ccn2)cc1
inactive: growth inhibition [1] 17% | inhibition [2] 3% | inhibition [3] -2% | outcome [5] | outcome [6] | outcome [7] | outcome [8]
active: growth inhibition [4] 100%

O=C(c1cccc(-c2noc(C(F)(F)F)n2)c1)N1CCN(c2nsc3ccccc23)CC1
active: growth inhibition [1] 81% | growth inhibition [4] 90%
inactive: inhibition [2] 18% | inhibition [3] -2% | outcome [5] | outcome [6] | outcome [7] | outcome [8]

Cc1cccc2[nH]c(-c3ccc(-c4ccc(CNCc5cnn(-c6ccccc6)n5)cc4)s3)nc12
inactive: growth inhibition [1] 48% | inhibition [2] 16% | inhibition [3] -3% | outcome [5] | outcome [6] | outcome [7] | outcome [8]
active: growth inhibition [4] 97%

Cc1cc([N+](=O)[O-])ccc1NC(=O)Nc1cccc(C(F)(F)F)c1
inactive: inhibition [2] 15% | inhibition [3] -1% | outcome [5] | outcome [6] | outcome [7] | outcome [8]
active: growth inhibition [1] 100% | growth inhibition [4] 102%

CCOc1ccc(-c2nonc2NC(=O)CC(C)C)cc1OCC
inactive: growth inhibition [1] 37% | inhibition [2] -1% | inhibition [3] 6% | outcome [5] | outcome [6] | outcome [7] | outcome [8]
active: growth inhibition [4] 92%

CS(=O)(=O)N(c1ccccc1)c1cc(C(=O)N[C@@H](Cc2ccccc2)[C@H](O)CNC2CCCCC2)cc(N2CCCC2=O)c1
inactive: inhibition [2] 8% | inhibition [3] -3% | outcome [5] | outcome [6] | outcome [7] | outcome [8]
active: growth inhibition [1] 97% | growth inhibition [4] 100%

CN1CCN(c2ccnc3ccc(NC(=O)Nc4ccc(-c5ccncc5)c5ccccc45)cc23)CC1
active: growth inhibition [1] 84% | inhibition [2] 76% | growth inhibition [4] 101%
inactive: inhibition [3] -4% | outcome [5] | outcome [6] | outcome [7] | outcome [8]

Cc1nc(-c2cccc(C(=O)N(Cc3cncn3Cc3cccc(C(F)(F)F)c3)CC3CC3)c2)cs1
inactive: growth inhibition [1] 17% | inhibition [2] 7% | inhibition [3] 4% | outcome [5] | outcome [6] | outcome [7] | outcome [8]
active: growth inhibition [4] 97%

COc1ccc(C(C(=O)NC2CCN(C[C@H](O)c3ccnc4ccc(OC)cc34)CC2)N2CCN(c3ccc(F)cc3)CC2)cc1 (stereo not given in full)
active: growth inhibition [1] 86% | growth inhibition [4] 97%
inactive: inhibition [2] 16% | inhibition [3] -6% | outcome [5] | outcome [6] | outcome [7] | outcome [8]

COc1cc2nc(NCCCOC(C)C)n3nc(-c4ccccc4)nc3c2cc1OC
inactive: inhibition [2] -3% | inhibition [3] -1% | outcome [5] | outcome [6] | outcome [7] | outcome [8]
active: growth inhibition [1] 97% | growth inhibition [4] 94%

C=C[C@H]1CN(CCCCCCC)CC[C@H]1C[C@@H](Cc1ccnc2ccc(OC)cc12)OC(=O)[C@](OC)(c1ccccc1)C(F)(F)F
active: growth inhibition [1] 96% | growth inhibition [4] 96%
inactive: inhibition [2] 12% | inhibition [3] 7% | outcome [5] | outcome [6] | outcome [7] | outcome [8]

O=C(NCCCCN1CCN(c2cccc3ccccc23)CC1)c1ccc(NC(=O)c2ccc(Cl)cc2)cc1
active: growth inhibition [1] 64% | growth inhibition [4] 101%
inactive: inhibition [2] 38% | inhibition [3] 6% | outcome [5] | outcome [6] | outcome [7] | outcome [8]

CCCc1cc(C)ccc1OCCCON1C(N)=NC(N)=NC1(C)C
active: growth inhibition [1] 97% | inhibition [2] 64% | growth inhibition [4] 97%
inactive: inhibition [3] 2% | outcome [5] | outcome [6] | outcome [7] | outcome [8]

Cc1cc(-c2cccc(CNC3CCCC3)c2)ccc1S(=O)(=O)NCCN1CCCC1
inactive: growth inhibition [1] 7% | inhibition [2] 38% | inhibition [3] 2% | outcome [5] | outcome [6] | outcome [7] | outcome [8]
active: growth inhibition [4] 81%

CN1CCN(c2nc(NCCc3ccc(O)cc3)nc(NCc3ccccc3-c3ccc(C(F)(F)F)cc3)n2)CC1
inactive: inhibition [2] 35% | inhibition [3] 6% | outcome [5] | outcome [6] | outcome [7] | outcome [8]
active: growth inhibition [1] 82% | growth inhibition [4] 90%

COc1cc(CC2c3cc(O)c(Cl)cc3CCN2C)c(OC)cc1C (stereo not given)
active: growth inhibition [1] 88% | growth inhibition [4] 99%
inactive: inhibition [2] 10% | inhibition [3] 0% | outcome [5] | outcome [6] | outcome [7] | outcome [8]

O=C(Cc1ccccc1)NC1CCN(c2ccnc3cc(Cl)ccc23)C1 (stereo not given)
inactive: inhibition [2] 6% | inhibition [3] -6% | outcome [5] | outcome [6] | outcome [7] | outcome [8]
active: growth inhibition [1] 78% | growth inhibition [4] 101%

O=C(/C=C/c1ccc(Cl)cc1Cl)N1CCC(CCN2CCC(c3c[nH]c4ccccc34)CC2)CC1
active: inhibition [2] 94% | growth inhibition [4] 98%
inactive: growth inhibition [1] 37% | inhibition [3] -6% | outcome [5] | outcome [6] | outcome [7] | outcome [8]

Cn1nc(-c2cccc(CNCc3ccccc3)c2)c2cnc(NC3CCCC3)nc21
inactive: growth inhibition [1] 11% | inhibition [2] 5% | inhibition [3] 1% | outcome [5] | outcome [6] | outcome [7] | outcome [8]
active: growth inhibition [4] 85%

NC(Cc1cccc(I)c1)C(=O)NCC1CCCO1 (stereo not given)
inactive: inhibition [3] 1% | outcome [5] | outcome [6] | outcome [7] | outcome [8]
active: growth inhibition [1] 50% | inhibition [2] 52% | growth inhibition [4] 98%

CNC(=O)C1Cc2c([nH]c3ccc(Cl)cc23)C2(CCN(CCc3ccccc3)CC2)N1 (stereo not given)
inactive: growth inhibition [1] 16% | inhibition [2] 2% | inhibition [3] -2% | outcome [5] | outcome [6] | outcome [7] | outcome [8]
active: growth inhibition [4] 98%

O=C(Nc1cccc(-c2cccc(-c3nc4ccc(F)cc4[nH]3)c2)c1)c1ccncc1
active: growth inhibition [4] 92%
inactive: growth inhibition [1] 24% | inhibition [2] 28% | inhibition [3] -3% | outcome [5] | outcome [6] | outcome [7] | outcome [8]

COc1cc(NC(=O)c2ccc(-c3ccccc3)cc2)ccc1OCCCN1CCC(c2ccccc2)CC1
inactive: growth inhibition [1] 30% | inhibition [2] 46% | inhibition [3] 2% | outcome [5] | outcome [6] | outcome [7] | outcome [8]
active: growth inhibition [4] 103%

CCNc1cc(C(=O)N[C@@H](Cc2ccccc2)[C@H](O)CNC(C)(C)CC(C)(C)C)c(F)c(N2CCCCS2(=O)=O)c1
inactive: inhibition [2] 8% | inhibition [3] -1% | outcome [5] | outcome [6] | outcome [7] | outcome [8]
active: growth inhibition [1] 63% | growth inhibition [4] 94%

O=c1[nH]nc(-c2ccc(N3CCCC3)c([N+](=O)[O-])c2)c2ccccc12
active: growth inhibition [4] 100%
inactive: growth inhibition [1] 39% | inhibition [2] 2% | inhibition [3] -6% | outcome [5] | outcome [6] | outcome [7] | outcome [8]

Cc1cccc2[nH]c(-c3cccc(-c4ccc(NC(=O)c5cnn6cccnc56)cc4)c3)nc12
inactive: inhibition [3] -1% | outcome [5] | outcome [6] | outcome [7] | outcome [8]
active: growth inhibition [1] 73% | inhibition [2] 99% | growth inhibition [4] 101%

CC(NC(=O)NC1CCC(CCN2CCCc3ccccc32)CC1)c1cccc2ccccc12 (stereo not given)
active: growth inhibition [1] 83% | growth inhibition [4] 90%
inactive: inhibition [2] -4% | inhibition [3] -1% | outcome [5] | outcome [6] | outcome [7] | outcome [8]

O=C(c1ccc(-c2ccccn2)s1)N1CCc2cc3nccc(N4CCN5CCC[C@H]5C4)c3cc21
inactive: growth inhibition [1] 49% | inhibition [2] -15% | inhibition [3] -4% | outcome [5] | outcome [6] | outcome [7] | outcome [8]
active: growth inhibition [4] 96%
